Results as given in PubChem BioAssay (EPA / NIEHS).
Results filed as inconclusive are left out. Activity calls are given as the source filed them. The calls were made as follows, unless noted: active = hit-call score of the fitted dose curve at least 0.9, where 1 is the maximum; inconclusive = response in the unintended direction; inactive = score below 0.9.

Tests used:
[1] = molecular target: Agonist Androgen Response Element (ARE), AR (gene 367) (UniProt P10275); experiment: OT_AR_ARELUC_AG_1440: Odyssey Thera (OT) 24-hour CHO-K1 Luciferase Assay for Agonist Androgen Response Element (ARE) (AID 2283379)
Sequence of Agonist Androgen Response Element (ARE), AR (gene 367) (P10275 whole entry, looked up): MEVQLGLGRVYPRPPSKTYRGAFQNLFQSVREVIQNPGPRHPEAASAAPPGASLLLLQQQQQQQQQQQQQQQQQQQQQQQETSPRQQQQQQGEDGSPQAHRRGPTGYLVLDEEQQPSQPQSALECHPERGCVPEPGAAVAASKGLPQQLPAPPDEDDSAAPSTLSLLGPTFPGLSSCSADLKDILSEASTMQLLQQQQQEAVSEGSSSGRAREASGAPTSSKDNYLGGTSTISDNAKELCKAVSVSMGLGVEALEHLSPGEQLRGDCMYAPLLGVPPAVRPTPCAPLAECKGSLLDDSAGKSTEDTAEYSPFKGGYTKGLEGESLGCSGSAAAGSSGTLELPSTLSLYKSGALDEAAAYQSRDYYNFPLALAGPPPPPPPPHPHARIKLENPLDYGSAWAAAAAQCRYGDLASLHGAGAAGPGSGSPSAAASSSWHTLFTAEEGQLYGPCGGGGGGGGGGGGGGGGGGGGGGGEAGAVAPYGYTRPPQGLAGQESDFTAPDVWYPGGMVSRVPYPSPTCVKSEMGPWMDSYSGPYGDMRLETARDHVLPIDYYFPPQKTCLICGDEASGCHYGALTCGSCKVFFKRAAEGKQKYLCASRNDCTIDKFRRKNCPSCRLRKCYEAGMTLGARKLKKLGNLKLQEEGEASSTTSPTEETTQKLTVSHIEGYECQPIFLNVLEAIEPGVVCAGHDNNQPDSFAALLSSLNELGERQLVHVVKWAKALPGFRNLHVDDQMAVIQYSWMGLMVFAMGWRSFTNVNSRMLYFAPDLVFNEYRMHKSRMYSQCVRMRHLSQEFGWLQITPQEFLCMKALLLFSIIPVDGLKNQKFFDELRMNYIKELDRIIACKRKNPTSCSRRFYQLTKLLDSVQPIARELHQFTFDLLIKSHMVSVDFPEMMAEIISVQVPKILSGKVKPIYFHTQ
Procedure, shortened: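 Luminescence increase above DMSO, read after a 24 h compound treatment of CHO-K1 cells expressing an androgen response element luciferase reporter, gives the single primary endpoint; concentration-response fitting used the positive direction.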

[2] = molecular target: Estrogen receptor (Homo sapiens) (UniProt P03372); experiment: OT_ERa_GFPERaERE_0480: Odyssey Thera (OT) 8-hour HeLa Transcription Induction Assay for Estrogen Receptor (AID 2283381; active = hit-call score of the fitted dose curve at least 0.9, where 1 is the maximum; inactive = score below 0.9)
Sequence of Estrogen receptor (Homo sapiens) (P03372 whole entry, looked up): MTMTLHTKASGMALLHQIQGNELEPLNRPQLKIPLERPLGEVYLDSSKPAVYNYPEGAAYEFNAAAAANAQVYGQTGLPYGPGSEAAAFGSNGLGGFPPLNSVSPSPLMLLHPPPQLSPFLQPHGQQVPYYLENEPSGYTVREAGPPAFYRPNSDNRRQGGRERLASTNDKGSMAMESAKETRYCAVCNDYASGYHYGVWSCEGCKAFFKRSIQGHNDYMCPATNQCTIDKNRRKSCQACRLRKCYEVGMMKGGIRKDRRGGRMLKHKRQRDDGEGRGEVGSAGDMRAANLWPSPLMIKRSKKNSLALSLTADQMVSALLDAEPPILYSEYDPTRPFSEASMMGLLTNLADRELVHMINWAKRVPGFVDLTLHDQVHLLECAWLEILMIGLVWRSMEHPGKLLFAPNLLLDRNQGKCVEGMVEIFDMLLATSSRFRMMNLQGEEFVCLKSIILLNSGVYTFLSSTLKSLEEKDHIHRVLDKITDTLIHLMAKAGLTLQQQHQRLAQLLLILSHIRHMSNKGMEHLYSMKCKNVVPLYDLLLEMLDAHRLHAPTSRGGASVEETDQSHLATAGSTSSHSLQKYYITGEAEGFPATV
Procedure, shortened: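 Human cervical HeLa cells were treated for 8 hours, after which ERE-driven GFP induction was measured by fluorescence microscopy; increases over DMSO baseline defined activity.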

[3] = molecular target: Estrogen receptor (Homo sapiens) (UniProt P03372); experiment: OT_ERa_GFPERaERE_0120: Odyssey Thera (OT) 2-hour HeLa Transcription Induction Assay for Estrogen Receptor (AID 2283382)
Procedure, shortened: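 Cells (human cervical HeLa) receive compound, incubate 2 hours, then are imaged for fluorescent reporter induction. Images are quantified by high content analysis, and activity is fitted as gain of signal against DMSO.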

[4] = molecular target: Retinoic acid receptor RXR-alpha (Homo sapiens) (UniProt P19793); experiment: OT_NURR1_NURR1RXRa_0480: Odyssey Thera (OT) 8-hour HEK293T Protein Complementation Assay for Nurr1/retinoid X receptor (RXR) (AID 2283385)
Sequence of Retinoic acid receptor RXR-alpha (Homo sapiens) (P19793 whole entry, looked up, the tested form may be a part): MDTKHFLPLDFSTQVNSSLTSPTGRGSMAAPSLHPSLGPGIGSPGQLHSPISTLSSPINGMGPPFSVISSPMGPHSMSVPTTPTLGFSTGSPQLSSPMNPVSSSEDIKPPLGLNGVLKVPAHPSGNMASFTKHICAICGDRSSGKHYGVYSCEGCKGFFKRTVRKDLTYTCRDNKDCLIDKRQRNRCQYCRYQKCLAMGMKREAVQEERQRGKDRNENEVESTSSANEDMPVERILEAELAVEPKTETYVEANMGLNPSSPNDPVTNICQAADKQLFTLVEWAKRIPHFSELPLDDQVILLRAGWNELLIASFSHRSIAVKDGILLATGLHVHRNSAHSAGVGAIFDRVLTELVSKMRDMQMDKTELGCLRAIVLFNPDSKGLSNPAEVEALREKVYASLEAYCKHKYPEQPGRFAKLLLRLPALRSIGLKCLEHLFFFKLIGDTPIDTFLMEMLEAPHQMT
Procedure, shortened: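 Interaction of bait and prey reconstitutes a functional reporter, whose fluorescence was measured in HEK293T cells dosed with compound for 8 hours. Signal gain relative to DMSO defined the single endpoint.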

[5] = molecular target: Retinoic acid receptor RXR-alpha (Homo sapiens) (UniProt P19793); experiment: OT_NURR1_NURR1RXRa_1440: Odyssey Thera (OT) 24-hour HEK293T Protein Complementation Assay for Nurr1/retinoid X receptor (RXR) (AID 2283386)
Procedure, shortened: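 Steps: fragment-tagged Nurr1 and RXRα expressed in HEK293T; compounds added; after 24 h, complemented reporter quantified by fluorescence intensity; signal increase over DMSO fitted as the single endpoint.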

[6] = molecular target: Peroxisome proliferator-activated receptor gamma (Homo sapiens) (UniProt P37231); experiment: OT_PPARg_PPARgSRC1_0480: Odyssey Thera (OT) 8-hour Protein-Complementation Assay for Peroxisome Proliferator-activated Receptor Gamma / SRC-1 Co-activator (AID 2283387);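 also: nuclear to cytoplasmic split Venus YFP fluorescence ratio reporting PPARg SRC-1 interaction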
Sequence of Peroxisome proliferator-activated receptor gamma (Homo sapiens) (P37231 whole entry, looked up, the tested form may be a part): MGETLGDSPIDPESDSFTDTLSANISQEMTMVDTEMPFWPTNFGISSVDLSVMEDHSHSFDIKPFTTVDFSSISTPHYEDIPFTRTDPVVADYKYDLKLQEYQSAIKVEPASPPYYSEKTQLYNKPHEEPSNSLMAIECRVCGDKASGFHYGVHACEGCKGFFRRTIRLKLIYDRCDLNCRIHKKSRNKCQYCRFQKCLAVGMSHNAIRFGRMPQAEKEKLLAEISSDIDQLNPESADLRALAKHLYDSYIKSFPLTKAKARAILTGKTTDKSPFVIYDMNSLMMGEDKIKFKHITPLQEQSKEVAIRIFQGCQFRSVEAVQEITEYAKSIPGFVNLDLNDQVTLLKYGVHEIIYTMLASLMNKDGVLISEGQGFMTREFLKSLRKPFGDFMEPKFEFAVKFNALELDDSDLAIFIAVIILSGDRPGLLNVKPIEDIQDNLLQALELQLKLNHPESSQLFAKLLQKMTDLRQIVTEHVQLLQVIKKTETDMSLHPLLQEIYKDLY
Procedure, shortened: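 Protein-fragment complementation in HEK293T: Venus YFP halves (residues 1-158, 159-239, mutated to IFP1/IFP2) fused to PPARg/SRC-1. 8 h exposure; N/C ratio at 488 nm; DMSO negative control.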

[7] = molecular target: Peroxisome proliferator-activated receptor gamma (Homo sapiens) (UniProt P37231); experiment: OT_PPARg_PPARgSRC1_1440: Odyssey Thera (OT) 24-hour Protein-Complementation Assay for Peroxisome Proliferator-activated Receptor Gamma/ SRC-1 Co-activator (AID 2283388);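 also: nuclear to cytoplasmic ratio of reconstituted Venus YFP fluorescence in fixed imaged cells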
Procedure, shortened: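 Transient HEK293T, YFP fragments 1-158/159-239 (mutant IFP1/IFP2) fused to PPARg/SRC-1; 24 h dosing; fix 4% formaldehyde, Draq5; Opera imaging 488/635 nm; N/C ratio, gain vs DMSO.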

[8] = read-out: Tumor necrosis factor receptor superfamily member 6 (Homo sapiens) (UniProt P25445); experiment: LTEA_HepaRG_FAS: Life Technologies and Expression Analysis (LTEA) Assay for Fas cell surface death receptor (FAS) using HepaRG (AID 2283447; active = hit-call score of the fitted dose curve at least 0.9, where 1 is the maximum; inactive = score below 0.9); settings: mRNA level, 48 h; actives raise or lower the signal
Procedure, shortened: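 Differentiated human HepaRG cells, pre-cultured 48 h, were exposed in duplicate for 48 h to 8-point half-log concentrations (top 100 uM, 0.5% DMSO) in serum-free induction medium; FAS mRNA measured by qRT-PCR, normalized to ACTB/GAPDH/POLR2A, bidirectional fit versus DMSO.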

[9] = molecular target: Estrogen receptor beta (Homo sapiens) (UniProt Q92731); experiment: OT_ER_ERbERb_1440: Odyssey Thera (OT) 24-hour HEK293T Protein-Complementation Assay for Estrogen Receptor-beta/-beta Homodimer (AID 2283380);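 also: fluorescence gain from ER beta LBD homodimer complementation read by laser scanning cytometry; scored as signal increase over DMSO baseline for both agonists and antagonists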
Sequence of Estrogen receptor beta (Homo sapiens) (Q92731 whole entry, looked up, the tested form may be a part): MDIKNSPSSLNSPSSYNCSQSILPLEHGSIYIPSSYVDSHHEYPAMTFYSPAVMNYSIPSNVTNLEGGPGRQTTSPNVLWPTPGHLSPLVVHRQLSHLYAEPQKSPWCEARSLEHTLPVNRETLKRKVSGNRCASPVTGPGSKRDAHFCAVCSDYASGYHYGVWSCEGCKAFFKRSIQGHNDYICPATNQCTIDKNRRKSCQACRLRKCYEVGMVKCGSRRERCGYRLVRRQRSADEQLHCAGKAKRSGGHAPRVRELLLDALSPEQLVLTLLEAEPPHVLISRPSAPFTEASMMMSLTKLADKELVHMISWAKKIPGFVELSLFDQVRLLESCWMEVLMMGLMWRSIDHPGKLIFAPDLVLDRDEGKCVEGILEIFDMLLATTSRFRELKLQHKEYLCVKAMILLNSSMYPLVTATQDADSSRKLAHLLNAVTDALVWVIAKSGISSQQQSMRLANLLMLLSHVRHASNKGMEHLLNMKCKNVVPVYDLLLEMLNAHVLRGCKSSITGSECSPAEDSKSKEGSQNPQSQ
Procedure, shortened: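 HEK293T cells stably expressing human ER-beta LBD (aa 310-547) PCA homodimer pair, dosed 24 h; formaldehyde-fixed, Draq5-stained. Readout: increase in nuclear (agonist) or nuclear plus cytoplasmic (antagonist) fluorescence intensity versus DMSO, gain-of-signal fitting.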

[10] = molecular target: Bile acid receptor (Homo sapiens) (UniProt Q96RI1); experiment: OT_FXR_FXRSRC1_0480: Odyssey Thera (OT) 8-hour HEK293T Protein-Complementation Assay for Farnesoid X receptor/SRC-1 Co-activator (AID 2283383)
Sequence of Bile acid receptor (Homo sapiens) (Q96RI1 whole entry, looked up, the tested form may be a part): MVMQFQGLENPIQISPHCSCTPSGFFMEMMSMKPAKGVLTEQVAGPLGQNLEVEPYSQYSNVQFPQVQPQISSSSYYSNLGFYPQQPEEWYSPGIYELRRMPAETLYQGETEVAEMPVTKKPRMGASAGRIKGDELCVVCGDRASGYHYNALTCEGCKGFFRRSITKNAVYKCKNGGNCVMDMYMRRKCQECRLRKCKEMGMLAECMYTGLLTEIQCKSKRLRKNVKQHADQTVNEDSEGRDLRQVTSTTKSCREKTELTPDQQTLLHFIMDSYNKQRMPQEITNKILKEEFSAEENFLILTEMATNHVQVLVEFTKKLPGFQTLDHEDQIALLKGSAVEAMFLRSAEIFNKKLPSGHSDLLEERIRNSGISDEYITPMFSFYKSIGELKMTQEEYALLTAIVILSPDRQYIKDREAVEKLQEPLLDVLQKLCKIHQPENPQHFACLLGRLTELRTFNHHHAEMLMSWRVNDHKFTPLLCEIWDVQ
Procedure, shortened: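 PCA, HEK293T, 8 h compound exposure; FXR–SRC-1 binding reconstitutes split reporter; fluorescence intensity; positive-direction fit vs DMSO.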

[11] = molecular target: Bile acid receptor (Homo sapiens) (UniProt Q96RI1); experiment: OT_FXR_FXRSRC1_1440: Odyssey Thera (OT) 24-hour HEK293T Protein-Complementation Assay for Farnesoid X receptor/SRC-1 Co-activator (AID 2283384)
Procedure, shortened: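 Measures ligand-driven FXR–SRC-1 co-activator recruitment in HEK293T via fragment complementation, fluorescence intensity at 24 h. DMSO served as negative control and baseline for gain-of-signal fitting.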

[12] = CEETOX_H295R_11DCORT: CeeTox H295R High-throughput Steroidogenesis Assay for 11-Deoxycortisol (11DCORT) (AID 2283432; active = hit-call score of the fitted dose curve at least 0.9, where 1 is the maximum; inactive = score below 0.9;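 also: human adrenal H295R cells prestimulated with 10 µM forskolin for 48 h; 11-deoxycortisol secreted into the medium measured by LC-MS/MS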); settings: actives raise or lower the signal
Procedure, shortened: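 Adrenal carcinoma line H295R, run per OECD 456 with minor changes, was forskolin-stimulated (10 uM, 48 h) before a 48 h chemical exposure at 0.1% DMSO. Secreted 11-deoxycortisol was quantified by HPLC-MS/MS.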

[13] = CEETOX_H295R_OHPREG: CeeTox H295R High-throughput Steroidogenesis Assay for OH-Pregnenolone (OHPREG) (AID 2283434; active = hit-call score of the fitted dose curve at least 0.9, where 1 is the maximum; inactive = score below 0.9); settings: actives raise or lower the signal
Procedure, shortened: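 Readout: HPLC-MS/MS of 17alpha-hydroxypregnenolone in medium after 48 h chemical exposure of H295R cells pretreated with forskolin. Values fitted bidirectionally relative to DMSO; chemicals reducing viability to 20–70% were retested after 10-fold dilution.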

[14] = CEETOX_H295R_OHPROG: CeeTox H295R High-throughput Steroidogenesis Assay for OH-Progesterone (OHPROG) (AID 2283435; active = hit-call score of the fitted dose curve at least 0.9, where 1 is the maximum; inactive = score below 0.9;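 also: human adrenal H295R cells primed 48 h with 10 µM forskolin; 17alpha-hydroxyprogesterone secreted into medium measured by HPLC-MS/MS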); settings: actives raise or lower the signal
Procedure, shortened: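 Steps: seed H295R cells and adhere overnight; stimulate with 10 uM forskolin for 48 h; replace with chemical-containing medium (0.1% DMSO) for 48 h; extract medium with MTBE; quantify 17alpha-hydroxyprogesterone by reverse-phase C18 HPLC-MS/MS against a 7-point curve.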

[15] = CEETOX_H295R_ANDR: CeeTox H295R High-throughput Steroidogenesis Assay for Androstenedione (ANDR) (AID 2283436; active = hit-call score of the fitted dose curve at least 0.9, where 1 is the maximum; inactive = score below 0.9;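 also: human H295R adrenal cells exposed for 48 h with androstenedione measured in medium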); settings: actives raise or lower the signal
Procedure, shortened: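 Steroidogenesis in H295R adrenal cells after 48 h dosing; androstenedione quantified by LC-MS/MS, with DMSO as negative control and baseline for bidirectional curve fitting.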

[16] = CEETOX_H295R_CORTISOL: CeeTox H295R High-throughput Steroidogenesis Assay for Cortisol (AID 2283438; active = hit-call score of the fitted dose curve at least 0.9, where 1 is the maximum; inactive = score below 0.9); settings: actives raise or lower the signal
Procedure, shortened: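 Cortisol synthesis by H295R cells is measured 48 h after chemical dosing, following a 48 h stimulation with 10 uM forskolin. Hormone is extracted and quantified by HPLC-MS/MS, and activity is fitted bidirectionally against the DMSO control.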

[17] = CEETOX_H295R_DOC: CeeTox H295R High-throughput Steroidogenesis Assay for DOC (AID 2283439; active = hit-call score of the fitted dose curve at least 0.9, where 1 is the maximum; inactive = score below 0.9); settings: actives raise or lower the signal
Procedure, shortened: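 Steps: seed H295R, adhere overnight; 10 uM forskolin 48 h; replace with chemical medium (0.1% DMSO) 48 h; collect medium, MTBE extraction, HPLC-MS/MS for DOC. Viability then checked by MTT; cytotoxic chemicals diluted until viability ≥70%.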

[18] = CEETOX_H295R_ESTRADIOL: CeeTox H295R High-throughput Steroidogenesis Assay for Estradiol (AID 2283440; active = hit-call score of the fitted dose curve at least 0.9, where 1 is the maximum; inactive = score below 0.9;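 also: estradiol secreted into medium quantified by LC-MS/MS after dansyl derivatisation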); settings: actives raise or lower the signal
Procedure, shortened: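 Following OECD 456 with minor changes, H295R cells received 10 uM forskolin for 48 h and then test chemical for 48 h. Hormone output was read by HPLC-MS/MS, with cytotoxic concentrations diluted until MTT viability reached ≥70%.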

[19] = CEETOX_H295R_ESTRONE: CeeTox H295R High-throughput Steroidogenesis Assay for Estrone (AID 2283441; active = hit-call score of the fitted dose curve at least 0.9, where 1 is the maximum; inactive = score below 0.9); settings: actives raise or lower the signal
Procedure, shortened: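 Estrone secreted into medium quantified by LC-MS/MS after dansyl chloride derivatization, following 48 h chemical exposure (0.1% DMSO final) of forskolin-prestimulated (10 uM, 48 h) H295R cells; gain or loss fitted against DMSO; MTT viability in same wells.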

[20] = CEETOX_H295R_PROG: CeeTox H295R High-throughput Steroidogenesis Assay for Progesterone (PROG) (AID 2283442; active = hit-call score of the fitted dose curve at least 0.9, where 1 is the maximum; inactive = score below 0.9;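 also: human H295R adrenal cells primed with 10 µM forskolin before dosing; progesterone secreted into medium by H295R cells measured by HPLC-MS/MS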); settings: actives raise or lower the signal
Procedure, shortened: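 Adrenal H295R line, forskolin-stimulated (10 uM, 48 h) before dosing. 48 h exposure, 0.1% DMSO vehicle. Secreted progesterone by reverse-phase HPLC with ESI+ MS/MS quantification; DMSO-normalised bidirectional curve fit.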

Cc1ccc(C)c(O)c1C
outcome [1]: inactive | outcome [2]: inactive | outcome [3]: inactive | outcome [4]: inactive | outcome [5]: inactive | outcome [6]: inactive | outcome [7]: inactive | outcome [8]: inactive

Cc1cccc(C)c1O
outcome [1]: inactive | outcome [9]: inactive | outcome [2]: inactive | outcome [3]: inactive | outcome [6]: inactive | outcome [7]: inactive | outcome [8]: inactive

Cc1cccc([N+](=O)[O-])c1C
outcome [1]: inactive | outcome [9]: inactive | outcome [2]: inactive | outcome [3]: inactive | outcome [4]: inactive | outcome [5]: inactive | outcome [6]: inactive | outcome [7]: inactive | outcome [8]: inactive

Cc1ccccc1Cl
outcome [1]: inactive | outcome [2]: inactive | outcome [3]: inactive | outcome [10]: inactive | outcome [11]: inactive | outcome [4]: inactive | outcome [5]: inactive | outcome [7]: inactive | outcome [8]: inactive

Cc1nc(-c2ccc3c(c2)CCN(CCC2CCC(NC(=O)/C=C/c4ccc(F)cc4)CC2)CC3)no1 (stereo unspecified)
outcome [1]: inactive | outcome [9]: inactive | outcome [2]: inactive | outcome [3]: inactive | outcome [11]: inactive | outcome [4]: inactive | outcome [5]: inactive | outcome [6]: inactive | outcome [7]: inactive | AC50 [12]: 0.199 µM (active) | AC50 [13]: 0.0518 µM (active) | AC50 [14]: 0.224 µM (active) | AC50 [15]: 0.365 µM (active) | outcome [16]: inactive | AC50 [17]: 53.2 nM (active) | outcome [18]: inactive | outcome [19]: inactive | AC50 [20]: 0.0391 µM (active) | outcome [8]: inactive

CNC(=O)[C@H]1O[C@@H](n2cnc3c(NCc4cc(Cl)ccc4OCc4cc(C)no4)ncnc32)[C@H](O)[C@@H]1N
outcome [1]: inactive | outcome [9]: inactive | outcome [2]: inactive | outcome [3]: inactive | outcome [10]: inactive | outcome [4]: inactive | outcome [5]: inactive | outcome [6]: inactive | outcome [7]: inactive | outcome [8]: inactive

CCOc1ccc2c(c1)C(C)=CC(C)(C)N2
outcome [1]: inactive | outcome [2]: inactive | outcome [3]: inactive | outcome [4]: inactive | outcome [5]: inactive | outcome [6]: inactive | outcome [7]: inactive | outcome [13]: inactive | AC50 [14]: 2.44 µM (active) | AC50 [15]: 36.4 µM (active) | AC50 [20]: 16.7 µM (active) | outcome [8]: inactive

Cc1cccc(Nc2cc(Cl)nc(SCC(=O)O)n2)c1C
outcome [1]: inactive | outcome [9]: inactive | outcome [2]: inactive | outcome [3]: inactive | outcome [4]: inactive | outcome [5]: inactive | outcome [6]: inactive | outcome [7]: inactive | AC50 [12]: 7.04 µM (active) | AC50 [13]: 13.1 µM (active) | AC50 [14]: 8.61 µM (active) | outcome [15]: inactive | outcome [16]: inactive | outcome [17]: inactive | outcome [18]: inactive | outcome [19]: inactive | AC50 [20]: 12.3 µM (active) | outcome [8]: inactive

O=c1[nH]cc(F)c(=O)[nH]1
outcome [9]: inactive | outcome [2]: inactive | outcome [3]: inactive | outcome [10]: inactive | AC50 [11]: 5.73 µM (active) | outcome [4]: inactive | outcome [5]: inactive | outcome [7]: inactive | AC50 [8]: 31.3 µM (active)
